Data from PubChem BioAssay (Tox21).
Records with an inconclusive call do not appear. Where a call stands in place of a potency, no number is given. The source made the active and inactive calls. Calls follow the shape of the full dose curve.

Each molecule was assayed against 5-hydroxytryptamine receptor 2A (Homo sapiens) (UniProt P28223) (assay: 5-hydroxytryptamine receptor 2A (HTR2A) small molecule antagonists, cell-based qHTS assay (AID 1963586; also: nearly all actives have a fitted effect of over 45% in size)). Details: HTR2A-CHO cells, DOI-induced calcium flux, fluorescence; series mostly up to 61.5 µM.
5-hydroxytryptamine receptor 2A (Homo sapiens), sequence (P28223 whole entry, looked up): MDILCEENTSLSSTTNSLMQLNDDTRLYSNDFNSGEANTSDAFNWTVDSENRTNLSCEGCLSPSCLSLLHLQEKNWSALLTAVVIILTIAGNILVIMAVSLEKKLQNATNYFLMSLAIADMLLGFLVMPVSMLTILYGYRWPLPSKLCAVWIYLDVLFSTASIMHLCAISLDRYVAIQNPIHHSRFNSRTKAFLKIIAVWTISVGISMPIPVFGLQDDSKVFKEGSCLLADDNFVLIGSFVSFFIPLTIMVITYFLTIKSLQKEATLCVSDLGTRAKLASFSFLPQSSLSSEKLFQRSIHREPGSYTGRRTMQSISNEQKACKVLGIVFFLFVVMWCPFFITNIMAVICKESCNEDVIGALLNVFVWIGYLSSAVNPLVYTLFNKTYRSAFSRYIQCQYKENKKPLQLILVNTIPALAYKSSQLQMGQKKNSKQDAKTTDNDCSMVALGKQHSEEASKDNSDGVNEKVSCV
Text: National Center for Advancing Translational Sciences [NCATS]
Division of Preclinical Innovation [DPI]
U.S. Environmental Protection Agency [EPA]
National Institutes of Environmental Health Sciences [NIEHS]
National Toxicology Program [NTP]
U.S. Food and Drug Administration [FDA]
The HTR2A receptor is a subtype of the 5-HT2 receptor that belongs to the serotonin receptor family and is a G protein-coupled receptor (GPCR). The HTR2A-CHO cell line stably expressing human 5-hydroxytryptamine receptor 2A (HTR2A) can be used for screening antagonists of interactions between 5-HT2 and its ligands. The HTR2A-CHO calcium flux assay is a homogeneous fluorescence-based assay for detecting the intracellular calcium level using FDSS kinetic plate reader system.
Tox21 Assay Protocol Summary:
HTR2A-CHO cells were dispensed at 2000 cells/3uL/well in 1536-well black-clear bottom plates using a Multidrop Dispenser. After the assay plates were incubated at a 37 C/5% CO2 incubator for 18 h, 3 uL of Dye Loading Buffer was transferred to the assay plate by a Flying Reagent Dispenser. The assay plates were incubated at 37 C for 1h. For antagonist mode, 23 nL of compounds dissolved in DMSO, positive controls or DMSO only was transferred to the assay plate by a pin tool. After 5 min incubation at room temperature, 1.5 uL of 4-Iodo-2,5-dimethoxy-alpha-methylbenzeneethanamine hydrochloride (DOI) at 4nM was added to each well. The fluorescence intensity in the plates was measured using FDSS 7000EX kinetic plate reader for 3 min at 1 sec intervals.
Potency is read from the fitted curve at half-maximal effect.

`N=C(N)[Se]` was tested. Which Potency did it give?
The Potency was “inactive”.

Which Potency does the source give for `c1cc[c]([Hg][c]2ccccc2)cc1` here?
The Potency was “inactive”.

With `CN(C)S(=O)(=O)N(SC(F)(Cl)Cl)c1ccccc1` as the molecule, how does the Potency read?
The Potency was “inactive”.

`N[C@@H]1C[C@H]1c1ccccc1` was tested. Which Potency did it give?
The Potency was “inactive”.

Which Potency does the source give for `Cc1ncc(C[n+]2csc(CCO)c2C)c(N)n1` here?
The Potency was “inactive”.

With `CCOP(=S)(Oc1cnc(C(C)(C)C)nc1)OC(C)C` (stereo not given) as the molecule, how does the Potency read?
Its Potency is “inactive”.

Which Potency does the source give for `CC(O)CCl` (stereo not given) here?
Its Potency is “inactive”.

With `[Cl-].[Cl-].[Cl-].[Yb+3]` as the molecule, how does the Potency read?
Its Potency is “inactive”.

With `Brc1ccc(Oc2ccc(Br)cc2Br)c(Br)c1` as the molecule, how does the Potency read?
Its Potency is “inactive”.

How did the activity, negative = inhibition turn out when `Cc1ccc2nc3sc(=O)sc3nc2c1` was run?
The activity, negative = inhibition was 8.83% [at 12.7 µM] (inactive).

How did the Potency turn out when `O=Cc1ccc2c(c1)OCO2` was run?
The Potency was “inactive”.

With `CN(C)C(=O)Nc1cccc(OC(=O)NC(C)(C)C)c1` as the molecule, how does the Potency read?
Its Potency is “inactive”.

With `IC(I)=C(I)I` as the molecule, how does the Potency read?
The Potency was “inactive”.

`CC1(C)COP(Oc2ccccc2)OC1` was tested. Which Potency did it give?
The Potency was “inactive”.

`Clc1ccccc1N1CCNCC1` was tested. Which Potency did it give?
Its Potency is 1160 nM (active).

Which Potency does the source give for `Oc1c(I)cc(I)cc1I` here?
The Potency was 42100 nM (active).

Which Potency does the source give for `Oc1ccc2c3c1O[C@H]1[C@@H](O)C=C[C@H]4[C@@H](C2)NCC[C@@]341` here?
The Potency was “inactive”.

With `Oc1ccc(I)cc1` as the molecule, how does the Potency read?
The Potency was “inactive”.

How did the Potency turn out when `CN(C)CCc1c[nH]c2ccccc12` was run?
Its Potency is 16.6 nM (active).

`[Cl][Sn]([Cl])([Cl])[Cl]` was tested. Which Potency did it give?
The Potency was “inactive”.

`CC(C)[C@H](C(=O)O[C@H](C#N)c1cccc(Oc2ccccc2)c1)c1ccc(Cl)cc1` was tested. Which Potency did it give?
The Potency was “inactive”.

Which Potency does the source give for `N#CC(Br)(Br)C(N)=O` here?
Its Potency is “inactive”.

How did the Potency turn out when `CCOP(=S)(OCC)OC(Cl)C(Cl)(Cl)Cl` (stereo not given) was run?
The Potency was “inactive”.

For `C[N+](C)=CCl`, which Potency is on record?
The Potency was “inactive”.

For `O=[N+]([O-])c1cccc2cccnc12`, which Potency is on record?
Its Potency is “inactive”.

How did the Potency turn out when `CN1C2CCC(C)(C)C1CC(OC(=O)C(O)(c1cccs1)c1cccs1)C2` (stereo not given) was run?
Its Potency is “inactive”.

`O=C(C(Cl)(Cl)Cl)C(Cl)(Cl)Cl` was tested. Which Potency did it give?
Its Potency is “inactive”.

With `N#Cc1c[nH]cc1-c1cccc2c1OC(F)(F)O2` as the molecule, how does the Potency read?
The Potency was “inactive”.

For `ClCCCCCCCl`, which Potency is on record?
Its Potency is “inactive”.

`O=S(=O)(O)F` was tested. Which Potency did it give?
Its Potency is “inactive”.

With `Nc1cc(Cl)ccc1O` as the molecule, how does the Potency read?
Its Potency is “inactive”.

How did the Potency turn out when `S=C=NCCc1ccccc1` was run?
The Potency was “inactive”.

With `CC(C)C[C@H](NC(=O)CNC(=O)[C@H](Cc1ccc(O)cc1)NC(=O)[C@H](CO)NC(=O)[C@H](Cc1c[nH]c2ccccc12)NC(=O)[C@H](Cc1cnc[nH]1)NC(=O)[C@@H]1CCC(=O)N1)C(=O)N[C@@H](CCCN=C(N)N)C(=O)N1CCC[C@H]1C(=O)NCC(N)=O` (stereo in doubt) as the molecule, how does the Potency read?
Its Potency is “inactive”.

How did the Potency turn out when `CCOC(=O)c1cn2nc(OP(=S)(OCC)OCC)cc2nc1C` was run?
Its Potency is “inactive”.

`CCOc1cc(Oc2ccc(C(F)(F)F)cc2Cl)ccc1[N+](=O)[O-]` was tested. Which Potency did it give?
The Potency was “inactive”.

For `CCN(CC)CCc1c[nH]c2ccccc12`, which Potency is on record?
The Potency was 22.1 nM (active).

`CNC(=O)Oc1ccccc1C(C)C` was tested. Which Potency did it give?
Its Potency is “inactive”.

Which Potency does the source give for `CCC1(c2ccccc2)C(=O)N(COC)C(=O)N(COC)C1=O` here?
The Potency was “inactive”.

For `O=C(NC(O)C(Cl)(Cl)Cl)NC(O)C(Cl)(Cl)Cl` (stereo not given), which Potency is on record?
Its Potency is “inactive”.

With `C=C(Cl)CSC(=S)N(CC)CC` as the molecule, how does the Potency read?
Its Potency is “inactive”.
